Compounds with a hit are over-represented: about 6.7% of the library has one in this group of screens.
Pf Dd2 growth – P. falciparum Dd2 growth inhibitors, primary screen, SYBR Green fluorescence, single dose replicates | 72 h; active compounds read low | activity change, % at 10 µM | hit rate 2.3% among 94,000; in the data active = activity change below about -80%
T cruzi growth – T. cruzi intracellular proliferation inhibitors, primary screen, cell-based, beta-gal Tulahuen parasites, NIH3T3 host, luminescence. T. cruzi beta-gal in NIH3T3, GalScreen luminescence, 90 h. AID 624255, 2012. inhibition, % at 8.34 µM. hit rate 5.9% among 77,000;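 active = mean inhibition above about 93%, with at least 55% of replicates each passing it, limit read from the data, passing the limit was not always enough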
C diff HTS – C. difficile growth inhibitors, primary screen, HTS | Clostridium difficile clinical isolate growth, OD600, 24 h; active compounds read low | AID 1259249, 2017 | hit rate 0.25% among 86,000 | growth activity, negative = inhibition, % at 16 µg/mL (by protocol);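 active = mean growth activity at or below -80% and every replicate also at or below -80%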;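 also: 0% = DMSO wells and -100% = levofloxacin 16 µg/mL wells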
The depositor's hits bear a star; ? = inconclusive; nt = not tested or not shown; ! = not active in a repeat.

SMILES	Pf Dd2 growth	T cruzi growth	C diff HTS
C[C@H]1CCCCO[C@H](CN(C)S(=O)(=O)c2ccc(Cl)cc2)[C@@H](C)CN([C@@H](C)CO)C(=O)c2cc(NS(=O)(=O)c3ccccc3)ccc2O1	-89.7*	nt	0.2
COc1ccc(S(=O)(=O)N(C)C[C@H]2Oc3ccc(NC(=O)c4ccncc4)cc3C(=O)N([C@@H](C)CO)C[C@@H]2C)cc1	-25.8	17.2	-5.7
C[C@@H]1CN([C@@H](C)CO)C(=O)c2cc(NC(=O)NC3CCCCC3)ccc2O[C@H]1CN(C)Cc1ccncc1	-28.0	29.9	0.2
C/C=C/c1cnc2c(c1)C(=O)N([C@@H](C)CO)C[C@@H](C)[C@H](CN(C)Cc1cccc(C(=O)O)c1)O2	26.0	nt	-1.1
CN(C)CCCNC(=O)C[C@@H]1CC[C@@H]2[C@H](COC[C@@H](O)CN2S(=O)(=O)c2ccc(Cl)cc2)O1	12.1	-39.3	10.1
C[C@H](CO)N1C[C@H](C)[C@H](CN(C)C(=O)[C@H](C)c2ccccc2)OCc2ccccc2-c2c(n(C)c3ccccc23)C1=O	-90.6*	nt	5.4
OC[C@H]1[C@H](c2ccc(-c3ccc(F)cc3)cc2)[C@H]2CN(Cc3cccnc3)CCCCN21	11.8	89.2	-2.3
O=C(C[C@H]1C=C[C@@H](NC(=O)c2ccc(F)cc2)[C@@H](CO)O1)NCCc1ccccc1	2.4	3.6	1.3
C[C@H](CO)N1C[C@H](C)[C@H](CN(C)C(=O)Cc2ccccc2)OCCCC[C@H](C)Oc2ccc(NC(=O)Nc3ccc(F)cc3)cc2C1=O	49.9	39.6	-3.1
C[C@H](CO)N1C[C@H](C)[C@H](CN(C)Cc2ccc(C(=O)Nc3ccccc3N)cc2)Oc2ccc(NC(=O)c3ccncc3)cc2CC1=O	-49.4	74.4	-0.1
C[C@@H]1CN([C@@H](C)CO)C(=O)c2cc(N(C)C)ccc2O[C@@H](C)CCCCO[C@@H]1CN(C)Cc1ccc(C(F)(F)F)cc1	-20.8	73.6	21.6
CO[C@H]1CN(C)C(=O)c2cccc(C#N)c2OC[C@@H]2O[C@H](CC[C@H]2OC)CCN(C)C(=O)[C@H]1C	21.1	-28.9	nt
O=C(C1CC1)N1C[C@@H]2N[C@H](C1)C2c1ccc(-c2cccc(F)c2)cc1 (stereo not given in full)	-81.4*!	nt	0.9
CO[C@@H]1CN(C)C(=O)c2ccc(NC(=O)Nc3ccccc3Cl)cc2OC[C@@H](C)N(C)C[C@H]1C	-87.1*	-6.5	nt
CCCN(C)C[C@@H]1Oc2ncc(C#Cc3cccc(OC)c3)cc2C(=O)N([C@H](C)CO)C[C@@H]1C	-44.7	nt	28.4
CO[C@@H]1CN(C)C(=O)c2cc(NC(=O)C3CC3)ccc2OC[C@@H](C)N(C(=O)CN2CCOCC2)C[C@H]1C	0.7	34.4	nt
C[C@@H]1CN([C@@H](C)CO)C(=O)c2cccc(NC(=O)Nc3ccccc3)c2O[C@H]1CN(C)CC1CCCCC1	-33.9	59.7	4.9
C[C@H]1CCCCO[C@H](CN(C)S(=O)(=O)c2ccc(Cl)cc2)[C@@H](C)CN([C@@H](C)CO)C(=O)c2cc(NC(=O)Nc3ccccc3)ccc2O1	?	88.2	nt
C[C@@H]1CN([C@@H](C)CO)C(=O)c2cccc(NC(=O)c3ccncc3)c2O[C@H]1CN(C)CC1CCCCC1	-44.2	78.1	8.3
C[C@@H]1CN([C@@H](C)CO)C(=O)c2cccc(NC(=O)c3nc4ccccc4s3)c2O[C@H]1CN(C)Cc1ccc(C(=O)Nc2ccccc2N)cc1	-91.3*	104.2*	nt
Cc1ccc(S(=O)(=O)N(C)C[C@@H]2OCCCC[C@H](C)Oc3ccc(NC(=O)NC4CCCCC4)cc3C(=O)N([C@H](C)CO)C[C@H]2C)cc1	-85.3*	90.2	-1.5
C[C@H](O)C#Cc1ccc([C@H]2[C@@H](CO)N3CCCCN(C(=O)c4ccncc4)C[C@H]23)cc1	18.9	24.0	-3.8
COc1ccc(C#Cc2ccc3c(c2)[C@H]2[C@H](CCN2Cc2ccncc2)[C@@H](CO)N3)cc1	-91.7*	nt	5.4
Cc1ccccc1S(=O)(=O)N1C[C@@H]2N[C@H](C1)C2c1ccc(-c2ccc(C#N)cc2)cc1 (stereo not given in full)	-83.8*!	nt	8.4
O=C(C[C@H]1C=C[C@H](NC(=O)C2CCC2)[C@@H](CO)O1)NCC1CC1	6.1	28.8	-0.4
SMILES	Pf Dd2 growth	T cruzi growth	C diff HTS
N#Cc1cccc(-c2ccc([C@H]3[C@@H](CO)N4CCCCN(C(=O)Nc5cccc(F)c5)C[C@H]34)cc2)c1	-68.9	80.9	38.4
C[C@H](CO)N1C[C@H](C)[C@H](CN(C)C(=O)Nc2ccc3c(c2)OCO3)Oc2ccc(NS(C)(=O)=O)cc2C1=O	23.0	-102.8	nt
C[C@H](O)C#Cc1ccc2c(c1)O[C@H](CN(C)Cc1ccncc1)[C@H](C)CN([C@H](C)CO)S2(=O)=O	-28.3	60.5	-1.0
OC[C@@H]1[C@@H](c2ccc(-c3ccc(F)cc3)cc2)[C@H]2CN(Cc3ccncc3)CCCCN12	-48.3	76.8	-0.4
COc1ccccc1S(=O)(=O)N(C)C[C@@H]1Oc2cc(/C=C/c3ccccc3)ccc2S(=O)(=O)N([C@@H](C)CO)C[C@@H]1C	-37.4	92.9	5.3
C[C@@H]1CCCCO[C@@H](CN(C)Cc2ccc(Cl)c(Cl)c2)[C@H](C)CN([C@H](C)CO)C(=O)c2cc(NC(=O)Nc3ccccc3)ccc2O1	-82.6*	72.9	15.5
Cc1ccc(-c2ccc(C3[C@@H]4CN(S(=O)(=O)c5ccc(C)cc5)C[C@H]3N4)cc2)cc1 (stereo not given in full)	-21.1	nt	-96.9*
C[C@@H]1CN([C@H](C)CO)C(=O)c2cccc(NC(=O)Nc3ccc4c(c3)OCO4)c2O[C@H]1CN(C)S(=O)(=O)c1cccs1	-26.4	80.2	nt
COc1ccc(-c2cnc3c(c2)C(=O)N([C@@H](C)CO)C[C@H](C)[C@H](CN(C)S(=O)(=O)c2ccc(OC)cc2)O3)cc1	-82.7*	84.5	nt
C[C@@H]1CN([C@H](C)CO)C(=O)Cc2cc(NC(=O)c3ccncc3)ccc2O[C@H]1CN(C)Cc1ccncc1	20.8	27.5	0.2
C[C@@H]1CN([C@H](C)CO)C(=O)c2cc(NC(=O)NC3CCCCC3)ccc2O[C@@H](C)CCCCO[C@@H]1CN(C)S(=O)(=O)c1ccc(F)cc1	-84.1*	34.4	19.1
Cc1ccc(S(=O)(=O)Nc2ccc3c(c2)CC(=O)N([C@@H](C)CO)C[C@@H](C)[C@@H](CN(C)C)O3)cc1	-14.3	12.9	-2.1
CC(C)CC#Cc1cnc2c(c1)C(=O)N([C@@H](C)CO)C[C@H](C)[C@@H](CN(C)C(=O)Nc1ccccc1F)O2	-47.9	nt	-22.8
Cc1noc(C)c1NC(=O)N(C)C[C@@H]1Oc2ccc(NC(=O)C3CCCCC3)cc2C(=O)N([C@H](C)CO)C[C@H]1C	15.1	20.8	-4.5
C[C@@H]1CN([C@H](C)CO)C(=O)c2cc(NC(=O)Nc3ccccc3)ccc2O[C@@H](C)CCCCO[C@H]1CN(C)Cc1ccc(Cl)c(Cl)c1	-85.6*	67.8	18.7
COc1ccc(CN(C)C[C@H]2OCCCC[C@H](C)Oc3ccc(NS(=O)(=O)c4ccc(OC)cc4)cc3C(=O)N([C@H](C)CO)C[C@@H]2C)cc1	-24.4	20.1	0.4

Screening results: PubChem BioAssay, Broad Institute
